{"source": "the supplement of paper PMC8728848", "assay_in_all_cases": "glycan array binding signal (z-score within array); higher = stronger binding", "conditions_in_all_cases": "glycan notation: IUPAC condensed, linker removed", "key": {"Fuc(a1-2)Gal(b1-3)GlcNAc": {"target": "Fuc(a1-2)Gal(b1-3)GlcNAc", "method_in_brief": "(§1)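 Glycan array binding is given as a within-array Z-score, which can be read as non-binding when negative. The arrays, 3228 of them, came from the Consortium for Functional Glycomics database and were retained only where the protein sequence was available. Z-scores were averaged across arrays of the same protein sequence at different concentrations or buffers and across linkers.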"}, "[1]": {"target": "Fuc(a1-2)Gal(b1-3)[Fuc(a1-4)]GlcNAc", "method_in_brief": "as §1"}, "Fuc(a1-2)Gal(b1-4)GlcNAc": {"target": "Fuc(a1-2)Gal(b1-4)GlcNAc", "method_in_brief": "as §1"}, "[2]": {"target": "Fuc(a1-2)[Gal(a1-4)]Gal(b1-4)GlcNAc", "method_in_brief": "as §1"}, "[3]": {"target": "Fuc(a1-2)[GalNAc(a1-4)]Gal(b1-4)GlcNAc", "method_in_brief": "as §1"}, "Gal(a1-3)Gal(b1-4)GlcNAc": {"target": "Gal(a1-3)Gal(b1-4)GlcNAc", "method_in_brief": "as §1"}, "Gal(a1-4)GlcNAc": {"target": "Gal(a1-4)GlcNAc", "method_in_brief": "as §1"}, "Gal4S(b1-4)GlcNAc": {"target": "Gal4S(b1-4)GlcNAc", "method_in_brief": "as §1"}, "GalNAc(a1-3)Gal": {"target": "GalNAc(a1-3)Gal", "method_in_brief": "as §1"}, "Glc(a1-4)Glc": {"target": "Glc(a1-4)Glc", "method_in_brief": "as §1"}, "[4]": {"target": "GlcNAc(a1-6)Gal(b1-4)GlcNAc", "method_in_brief": "as §1"}, "Kdn(a2-3)Gal(b1-4)GlcNAc": {"target": "Kdn(a2-3)Gal(b1-4)GlcNAc", "method_in_brief": "as §1"}, "Man(a1-2)Man(a1-3)Man": {"target": "Man(a1-2)Man(a1-3)Man", "method_in_brief": "as §1"}, "Man(a1-3)[Man(a1-6)]Man": {"target": "Man(a1-3)[Man(a1-6)]Man", "method_in_brief": "as §1"}, "[5]": {"target": "Man(a1-3)[Man(a1-6)]Man(b1-4)GlcNAc(b1-4)GlcNAc", "method_in_brief": "as §1"}, "[6]": {"target": "Neu5Ac(a2-3)Gal(b1-4)GlcNAc(b1-3)Gal(b1-4)GlcNAc", "method_in_brief": "as §1"}, "[7]": {"target": "Neu5Ac(a2-8)Neu5Ac(a2-3)[GalNAc(b1-4)]Gal(b1-4)Glc", "method_in_brief": "as §1"}, "[8]": {"target": "Neu5Ac(a2-8)Neu5Ac(a2-8)Neu5Ac", "method_in_brief": "as §1"}, "[9]": {"target": "Neu5Ac9Ac(a2-6)Gal(b1-4)GlcNAc", "method_in_brief": "as §1"}}, "note": "The full list was thinned out, with the strongest signals kept by preference.", "data": [{"binder": "CV-IIL (Chromobacterium violaceum) (protein) AQQGVFTLPARINFGVTVLVNSAATQHVEIFVDNEPRAAFSGVGTGDNNLGTKVINSGSGNVRVQITANGRQSDLVSSQLVLANKLNLAVVGSEDGTDMDYNDSIVILNWPLG", "values": [{"measurement": "glycan array binding signal (z-score)", "setting": "Fuc(a1-2)Gal(b1-3)GlcNAc", "value": 2.67}, {"measurement": "glycan array binding signal (z-score)", "setting": "[1]", "value": 2.2}, {"measurement": "glycan array binding signal (z-score)", "setting": "Fuc(a1-2)Gal(b1-4)GlcNAc", "value": 2.98}, {"measurement": "glycan array binding signal (z-score)", "setting": "[2]", "value": 1.68}, {"measurement": "glycan array binding signal (z-score)", "setting": "[3]", "value": 1.2}, {"measurement": "glycan array binding signal (z-score)", "setting": "Gal(a1-3)Gal(b1-4)GlcNAc", "value": -0.501}, {"measurement": "glycan array binding signal (z-score)", "setting": "Gal(a1-4)GlcNAc", "value": -0.501}, {"measurement": "glycan array binding signal (z-score)", "setting": "Gal4S(b1-4)GlcNAc", "value": -0.501}, {"measurement": "glycan array binding signal (z-score)", "setting": "GalNAc(a1-3)Gal", "value": -0.502}, {"measurement": "glycan array binding signal (z-score)", "setting": "Glc(a1-4)Glc", "value": -0.49}, {"measurement": "glycan array binding signal (z-score)", "setting": "[4]", "value": -0.501}, {"measurement": "glycan array binding signal (z-score)", "setting": "Kdn(a2-3)Gal(b1-4)GlcNAc", "value": -0.502}, {"measurement": "glycan array binding signal (z-score)", "setting": "Man(a1-2)Man(a1-3)Man", "value": 1.55}, {"measurement": "glycan array binding signal (z-score)", "setting": "Man(a1-3)[Man(a1-6)]Man", "value": 2.82}, {"measurement": "glycan array binding signal (z-score)", "setting": "[5]", "value": 2.82}, {"measurement": "glycan array binding signal (z-score)", "setting": "[6]", "value": -0.498}, {"measurement": "glycan array binding signal (z-score)", "setting": "[7]", "value": -0.501}, {"measurement": "glycan array binding signal (z-score)", "setting": "[8]", "value": -0.501}, {"measurement": "glycan array binding signal (z-score)", "setting": "[9]", "value": -0.502}]}]}
